Screening data from PubChem BioAssay.
A selection: hits, their analogues and other compounds. The true share with any hit is near 7.4%.
Rab9 promoter act = qHTS Assay for Rab9 Promoter Activators; Huh7 Rab9 promoter-luciferase reporter, luminescence, 24 h; Potency, µM (doses to about 9.22 µM), for inactives: top-dose activation, negative = inhibition, hits mostly activators; hit rate 2.8% among 320,000; also: % of control where 0% means no effect; nearly all actives have a fitted effect of over 60% in size
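Luminescence read-out: Huh7 cells stably expressing Rab9-luciferase, treated 24 h with compound at 37 °C, then lysed with luciferase reagent for 10 min at ambient before reading.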
ELG1 genotoxic = qHTS screen for small molecules that induce genotoxicity in human embryonic kidney (HEK293T) cells expressing luciferase-tagged ELG1. HEK293T ELG1-luciferase reporter, luminescence, 16 h. Potency, µM (doses to about 46 µM), for inactives: top-dose activity change, positive = activation, hits mostly activators. hit rate 1.3% among 330,000; also: % of control where 0% means no effect; nearly all actives have a fitted effect of over 60% in size
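Genotoxicity was scored as increased ELG1-luciferase reporter signal, measured by ONE-Glo luminescence (30 min, room temperature). Compound or vehicle exposure of the HEK293T reporter cells lasted 16 hr at 37°C.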
SMN2 splice up = qHTS Assay for Enhancers of SMN2 Splice Variant Expression | HEK293 SMN2-luciferase splicing reporter, luminescence, 30-36 h | Potency, µM (top dose mostly 46.1 µM), for the others: top-dose activity change, positive = activation, hits mostly activators | hit rate 2.8% among 210,000; also: % of control where 0% means no effect; nearly all actives have a fitted effect of over 55% in size
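HEK293 cells carry an SMN2 […]–luciferase reporter in which exon 7 inclusion puts luciferase in frame. Cells were plated 10-12 h before compound addition, then incubated 30-36 h at 37C. ONE-Glo luminescence was read; sodium butyrate at 4.5 mM final served as control.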
NPC1 prom act = qHTS Assay for NPC1 Promoter Activators. Huh7 NPC1 promoter luciferase reporter, 24 h. Potency, µM (titrated, usually from 9.22 µM), inactives show at the top dose activation, hits mostly activators. hit rate 2.4% among 320,000. AID 485313, 2010; also: % of control where 0% means no effect; nearly all actives have a fitted effect of over 60% in size
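Compounds in DMSO were transferred onto Huh7 NPC1-luciferase reporter cells pre-incubated 2 h; after 24 h at 37 °C, Amplite reagent was dispensed and luminescence recorded 10 min later.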
FLuc counter = qHTS profiling assay for firefly luciferase inhibitor/activator using purifed enzyme and Km concentrations of substrates (counterscreen for miR-21 project). Luciferin 4-monooxygenase (Photinus pyralis), P08659. purified FLuc, Km substrates, luminescence inhibition. Potency, µM (highest dose often 57.5 µM), for the others: top-dose activity change, negative = inhibition, usual class: inhibitors. hit rate 6.9% among 360,000. AID 588342, 2011;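 also: plate controls were vehicle for no effect and reference inhibitor for full effect; nearly all actives have a fitted effect of over 55% in size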
Target sequence (P08659 whole entry, looked up): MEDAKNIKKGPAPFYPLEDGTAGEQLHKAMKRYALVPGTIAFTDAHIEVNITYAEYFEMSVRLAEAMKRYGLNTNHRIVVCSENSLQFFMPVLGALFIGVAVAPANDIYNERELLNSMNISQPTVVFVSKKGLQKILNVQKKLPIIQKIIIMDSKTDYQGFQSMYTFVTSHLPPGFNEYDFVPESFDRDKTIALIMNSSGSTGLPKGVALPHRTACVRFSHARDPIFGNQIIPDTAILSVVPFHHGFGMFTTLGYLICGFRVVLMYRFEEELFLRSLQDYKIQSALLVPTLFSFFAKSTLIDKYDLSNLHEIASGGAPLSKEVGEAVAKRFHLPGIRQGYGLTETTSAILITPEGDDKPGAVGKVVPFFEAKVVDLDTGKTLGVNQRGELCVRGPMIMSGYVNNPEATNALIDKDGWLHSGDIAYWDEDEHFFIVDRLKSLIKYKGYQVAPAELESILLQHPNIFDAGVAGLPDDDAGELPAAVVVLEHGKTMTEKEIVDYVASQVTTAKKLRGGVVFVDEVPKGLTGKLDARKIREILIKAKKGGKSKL
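Biochemical qHTS of compounds, final roughly 60 µM downward over six points, against 10 nM purified firefly luciferase using Km concentrations of substrates (10 uM D-luciferin, 10 uM ATP) in Tris acetate pH 7.5 buffer; luminescence output.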
* = called active by the depositor; ? = inconclusive; . = not tested or not shown. Calls follow the shape of the dose curve; as a rule, active = well fitted curve in the direction sought with a large enough effect; inconclusive = small, poorly fitted or top-dose-only effect, or another doubt; inactive = no such curve, though single readings can be large; an effect the other way counts as inactive or inconclusive. Potency is read from the fitted curve at half-maximal effect.

SMILES | Rab9 promoter act | ELG1 genotoxic | SMN2 splice up | NPC1 prom act | FLuc counter
COc1ccc(CCn2c3c(c(=O)[nH]c2=O)C(NC(=O)c2ccc(C(C)(C)C)cc2)(C(F)(F)F)C(=O)N3)cc1OC (stereo not given) | . | . | 0.2% | . | ?
CCOc1ccc(-c2nn[nH]n2)cc1OCC | 0.7% | 1.3% | 3.4% | -2.1% | 1.2%
CCc1ccc(OCC(=O)NC(=S)Nc2cccc(CO)c2)c(Br)c1 | 2.82µM* | ? | 12.6µM* | 1.78µM* | 6.01µM*
O=C(Nc1ccc(Cl)cc1)c1cccs1 | . | . | 23.4% | . | 12µM*
O=C(Nc1ccc(N2CCCC2)c(Cl)c1)c1ccc([N+](=O)[O-])o1 | ? | -17.7% | -53.4% | ? | 7.57µM*
CCOc1cc(Cl)c(S(=O)(=O)NCCCN2CCOCC2)cc1Cl | -7.0% | -1.1% | . | -0.6% | 3.5%
O=C(COC(=O)C12CC3CC(CC(O)(C3)C1)C2)Nc1ccccc1OC(F)F | -4.2% | -1.2% | 18.3% | 7.4% | ?
COc1cccc(CN2CCNC(=O)C2CC(=O)N(C)C2CCOCC2)c1OC (stereo not given) | -4.2% | 7.4% | . | -1.2% | 5.3%
O=C1Nc2cccnc2Sc2ccccc21 | -6.9% | -2.4% | -4.6% | -3.0% | 4.9%
Cc1cccc(NC(=O)c2ccc3c(c2)CCN3S(C)(=O)=O)c1 | ? | ? | . | ? | 15.1µM*
Cc1cccnc1NC(=S)NC(=O)c1oc2ccccc2c1C | 3.16µM* | ? | . | 1.78µM* | 19µM*
CC(/C=N/NC(=O)c1n[nH]c2c1CCC2)=C\c1ccccc1 | 2.4% | 2.31µM* | ? | 27.7% | 4.78µM*
Cc1cccnc1NC(=O)Cn1nc(-c2ccccc2)oc1=S | 1.26µM* | ? | 3.16µM* | 3.16µM* | -6.7%
COCCn1c(=NC(=O)/C=C/c2ccccc2)sc2cc(NC(C)=O)ccc21 | -0.8% | 1.8% | 14.8% | 1.0% | -9.6%
O=c1oc(-c2ccccc2)nc2sc3c(c12)CCCC3 | ? | 22.8% | ? | 23.7% | 1.2µM*
Cc1cn2c(=O)cc(COc3cccc(NC(=O)c4ccc(C(C)(C)C)cc4)c3)nc2s1 | . | . | 9.2% | . | 1.2µM*
Cc1ccc(Nc2nc(N)[nH]c(=O)c2N=O)cc1 | -1.0% | -3.5% | . | -0.1% | -11.7%
COC(=O)c1ccc(-c2nc(O)c(C)s2)cc1 | 0.0% | 10.9% | 2.7% | -3.9% | 9.53µM*
CCc1ccc(C(=O)COC(=O)[C@@H](NC(N)=O)[C@@H](C)CC)cc1 | ? | ? | -3.1% | 18.1% | 1.35µM*
CCOC(=O)/C(C#N)=C/c1ccc(SC)cc1 | -2.8% | 4.1% | -24.1% | 8.8% | 13.5µM*
O=C(N/N=C/c1ccc(N2CCOCC2)s1)c1ccccc1Br | 26.1% | 4.7% | 15.3% | 10.5% | ?
N/C(Cc1cccs1)=N\OC(=O)COc1ccc(Br)cc1Cl | 24.9% | ? | 6.2% | ? | 10.7µM*
COc1ccc(OC)c(/C=C2\SC(=S)N(N3CCOCC3)C2=O)c1 | 15.8% | -0.8% | . | -1.4% | -18.1%
O=c1sc(N2CCN(c3ccccc3F)CC2)nc2ccsc12 | 0.794µM* | 7.31µM* | 12.6µM* | 1.41µM* | 2.69µM*
COc1ccc2c(c1)Cc1sc(NC(=O)c3ccco3)nc1-2 | 1.78µM* | 12.8% | 11.2µM* | 2µM* | 3.38µM*
SMILES | Rab9 promoter act | ELG1 genotoxic | SMN2 splice up | NPC1 prom act | FLuc counter
CC1=NN(c2ccc(C)cc2)C(=O)/C1=C/c1ccc(-c2cc([N+](=O)[O-])ccc2O)o1 | -4.3% | -6.6% | . | -0.2% | 12µM*
CC(Oc1ccc(Cl)cc1Cl)C(=O)Nc1cccc(O)c1 (stereo not given) | -4.4% | 16.7% | -0.5% | -0.4% | 16.9µM*
O=C(Nc1ccc(N2CCOCC2)c(Cl)c1)c1cc2ccccc2o1 | 3.16µM* | -11.3% | 27.4% | 3.55µM* | 8.49µM*
COc1cc(NC(=O)C2CCCN(S(=O)(=O)c3ccc4c(c3)oc(=O)n4C)C2)c(C(=O)O)cc1OC (stereo not given) | . | . | -19.2% | . | ?
COc1ccc(CC(=O)Nc2ccc(-c3cn4ccccc4n3)cc2)cc1 | 3.16µM* | ? | ? | ? | 3.38µM*
CN1CCc2c(sc(/N=C/c3c[nH]c4ccccc34)c2C(N)=O)C1 | -1.5% | -12.1% | . | 12.5% | ?
O=C(N/N=C/c1ccc2c(c1)OCO2)C1COc2ccccc2O1 (stereo not given) | 15.4% | 3.4% | 12.7% | 0.6% | 16.9µM*
Cc1cc(C)c2c(CC(=O)NC3CCS(=O)(=O)C3)coc2c1 (stereo not given) | -4.2% | 2.8% | . | -7.0% | 4.2%
O=C(CSc1nc2ccccc2c(=O)[nH]1)Nc1ccc(C(=O)O)cc1 | -2.0% | 0.5% | 10.3% | -8.8% | ?
Nc1ccc(-c2nc3ccc(N)cc3[nH]2)cc1 | ? | -8.5% | ? | ? | 15.1µM*
O=C(N/N=C/c1cccnc1)c1cccs1 | 18.0% | 5.9% | . | 3.2% | ?
COc1cc(CCN2C(=O)c3cccc4cccc(c34)C2=O)c(S(=O)(=O)NCCCO)cc1OC | 3.4% | 1.1% | -17.2% | -1.5% | 21.3µM*
CCC(=O)Nc1cccc(NC(=O)COc2ccc(OC)cc2)c1 | -1.4% | ? | 15.0% | -2.0% | 15.1µM*
N#CCc1ccc(NC(=O)Nc2cccc(Cl)c2)cc1 | 29.0% | 4.6% | -13.9% | ? | 16.9µM*
Cc1nn(CC(=O)NCCCc2ccccc2)c(C)c1[N+](=O)[O-] | -2.8% | -0.7% | -13.6% | 3.1% | -0.5%
COc1ccc(CCNC(=O)c2ccc3c(c2)OCO3)cc1 | ? | 14.6% | . | 23.0% | ?
O=C(COC(=O)/C=C/c1ccccc1)NNC(=O)c1ccc([N+](=O)[O-])cc1 | 0.4% | -3.4% | . | 0.6% | 4.8%
CC(C)(C)NC(=O)CN(C(=O)C(=O)Nc1ccc2c(c1)OCCO2)C(C)(C)C | -1.1% | -0.7% | -1.9% | -5.0% | 0.8%
CCCC(=O)Nc1ccc(-c2csc(NNC(C)=O)n2)cc1 | 0.6% | -0.8% | . | 0.3% | -16.7%
CC1=CN2C(=N)/C(=C/c3ccco3)C(=O)N=C2S1 | 1.78µM* | ? | 3.55µM* | 2.51µM* | 1.51µM*
CC1Sc2ccc(C(=O)O)cc2NC1=O (stereo not given) | -2.9% | -0.1% | -24.8% | -0.6% | 1.3%
COc1ccc2nc3oc(C(=O)N4CCC(C(N)=O)CC4)cc3cc2c1 | 19.1% | 9.7% | 23.4% | 20.7% | -26.6%
Cc1ccc(CNc2ccc3c(c2)ncn3C(C)C)cc1 | 2.82µM* | 9.2µM* | . | 2.24µM* | 6.01µM*
O=C(/C=C/c1ccccc1F)c1cccc([N+](=O)[O-])c1 | -4.2% | ? | -2.6% | -2.1% | 12µM*
C#C[C@]1(O)CC[C@H]2C3CCC4=Cc5oncc5CC4(C)C3CCC21C (stereo not given in full) | . | . | -8.3% | . | .
C=CCn1c(C)cc(C(=O)CSc2nnc(Cc3ccccc3)o2)c1C | 6.9% | 0.6% | -6.8% | 14.2% | 15.1µM*
CCc1ccc(NC(=O)c2cnn3ccccc23)cc1 | 0.112µM* | 0.184µM* | 1.78µM* | 0.316µM* | 0.338µM*
O=C(c1ccco1)n1nc(-c2ccccc2)nc1NCc1ccco1 | 17.7% | 6.7% | ? | 7.8% | -8.1%
Cc1ccc(N=Cc2cccc(O)c2O)c(C)c1 | 8.8% | -1.6% | 21.1% | 1.4% | ?
COc1cccc(NC(=O)c2cccc(C)c2[N+](=O)[O-])c1 | ? | ? | ? | 9.9% | 19µM*
